This is a sample that favours compounds with a hit; in the whole collection about 4.7% have one here.
SKKanGAS inh: S. pyogenes SKKanGAS growth inhibitors in kanamycin, primary screen, streptokinase expression inhibitor project, SKKanGAS strain, BacTiter-Glo luminescence. 6 h. inhibition, % at 7.5 µM. 1.3% of 300,000 active. AID 1662, 2009;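 active means mean replicate score, as percent of positive control median, at least 50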;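 further: strain carries kanamycin resistance gene driven by streptokinase promoter and grows in 40 µg/ml kanamycin; loss of luminescence reflects streptokinase promoter inhibition or plain growth inhibition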
tim23-1 inh: growth inhibitors of tim23-1 mutant yeast, primary screen, luminescence, uHTS; S. cerevisiae tim23-1 growth, BacTiter-Glo luminescence, 24 h; inhibition, % at 20 µM; 1.3% of 330,000 active; AID 463212, 2010;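 active means growth inhibition of the mutant yeast at or above 50%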;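 further: temperature-sensitive mutant grown at 25 °C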
tim10-1 inh: growth inhibitors of tim10-1 mutant yeast, primary screen, luminescence, uHTS; inhibition, % at 20 µM; AID 463190, 2010; S. cerevisiae tim10-1 ts strain growth, BacTiter-Glo, 24 h; 2.2% of 330,000 active;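 active means inhibition of at least 40%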;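 further: mutant grown at 25 °C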
PfHsp90 set2: growth inhibition of PfHsp90-expressing yeast, primary screen, antimalarial PfHsp90 inhibitor project, S. cerevisiae, BacTiter-Glo luminescence, single point, set 2 | inhibition, % at 9.4 µM | 0.32% of 310,000 active | BacTiter-Glo ATP, 48 h; yeast lacking PDR1 and PDR3 efflux regulators;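 active means every replicate shows inhibition above about 80%, whatever the replicate mean, limit read from the data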
TIM10 inh: growth inhibitors of isogenic TIM10 control yeast, primary screen, counter-screen for tim10-1 yeast inhibitor project, luminescence, uHTS. 1.4% of 330,000 active. S. cerevisiae TIM10 strain growth, BacTiter-Glo luminescence, 24 h. inhibition, % at 10 µM;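 active means inhibition of 40% or more at the single tested concentration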;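 further: wild-type TIM10 isogenic control strain grown at permissive 25 °C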
ATG4B inh: ATG4B protease inhibitors, primary screen, biochemical, fluorescence, uHTS; inhibition, % at 8.33 µM; 0.51% of 340,000 active; Cysteine protease ATG4B (Homo sapiens), Q9Y4P1; AID 504462, 2011; ATG4B cleavage of LC3-PLA2, NBD-HPC fluorescence, 1 h; in the data active means inhibition above about 40%
Target sequence (Q9Y4P1 whole entry, looked up): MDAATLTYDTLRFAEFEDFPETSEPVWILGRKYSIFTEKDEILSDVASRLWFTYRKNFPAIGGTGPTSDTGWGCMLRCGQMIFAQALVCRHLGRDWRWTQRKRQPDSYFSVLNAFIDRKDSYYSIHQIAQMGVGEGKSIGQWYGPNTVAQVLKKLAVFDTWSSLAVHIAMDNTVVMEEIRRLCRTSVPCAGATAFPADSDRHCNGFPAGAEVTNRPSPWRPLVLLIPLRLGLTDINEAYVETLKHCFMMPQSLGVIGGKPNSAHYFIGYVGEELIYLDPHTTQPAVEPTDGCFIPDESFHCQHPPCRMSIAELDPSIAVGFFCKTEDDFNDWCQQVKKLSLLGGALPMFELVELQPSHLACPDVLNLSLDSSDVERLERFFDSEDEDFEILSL
tim10-1 confirm: growth inhibitors of tim10-1 mutant yeast, confirmation, single concentration, luminescence, S. cerevisiae; 56% of 7,400 active; shares compounds with tim10-1 inh; inhibition, % at 20 µM; S. cerevisiae tim10-1 ts strain growth, BacTiter-Glo, 24 h;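 active means inhibition of yeast growth at or above a set limit in either of two repeat tests at 20 µM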;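 further: tim10-1 mutant grown at permissive 25 °C to find synthetic lethal compounds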
Numbers stand for hits; . = inactive; / = no result given.

SMILES	SKKanGAS inh	tim23-1 inh	tim10-1 inh	PfHsp90 set2	TIM10 inh	ATG4B inh	tim10-1 confirm
COc1ccc(/C=C2/CCCC(CN(C)C)C2=O)cc1 (stereo not given)	/	/	/	.	/	.	/
Cn1c(N/N=C/c2cccs2)nc2c1c(=O)n(Cc1ccccc1)c(=O)n2C	.	.	40	.	.	.	.
COc1cc2c(cc1OC)C1=NC(=O)CN1C(SCc1ccccc1C)=N2	.	.	41.3	.	.	.	.
Cc1c(C)n(Cc2ccccc2)c2ccc(C(=O)NCCN3CCOCC3)cc12	.	.	.	.	.	.	/
CCOC(=O)CSC1=C(C#N)C(c2ccccc2C)C2=C(CCCC2=O)N1 (stereo not given)	.	.	.	.	.	.	/
Cc1c(Cl)c([N+](=O)[O-])nn1CCCC(=O)NCCc1ccccc1	.	.	.	.	.	.	/
Brc1ccc(C2Nc3cccc4cccc(c34)N2)o1	.	.	42	.	.	.	29
COc1cc(/C=C/c2nnc3c4ccccc4ncn23)cc(OC)c1OC	.	.	44	.	.	.	.
Cc1c(C)n(Cc2ccccc2)c2ccc(C(=O)OCCN(C)C)cc12	.	.	41	.	.	.	43
OC1CCN(c2ncnc3c2nnn3Cc2c(F)cccc2Cl)CC1	.	.	43	.	.	.	.
O=C(N/N=C/c1ccc(O)c2ncccc12)c1cccc(Br)c1	.	.	52.3	104.2	.	.	.
CNS(=O)(=O)c1cc(OCC(N)=O)c(C)cc1Cl	.	.	.	.	.	.	/
CN(Cc1ccccc1)c1ncnc2ccc(Br)cc12	.	.	41.9	.	.	.	.
Cc1cc2nc(-c3ccc[nH]c3=O)[nH]c2cc1C	.	.	47	.	.	.	35
CCOC(=O)/C=C/C(=O)OCC(=O)Nc1ccc(C)cc1	.	.	40.6	.	.	.	36.6
c1coc(-c2nnc3n2C2(CCCC2)Cc2ccccc2-3)c1	.	.	.	.	.	.	/
CCc1ccc(OCC(=O)NNC(=O)c2ccc(-n3cncn3)c([N+](=O)[O-])c2)cc1	/	/	/	.	/	.	/
COc1cccc(C(=O)Nc2ccc(S(=O)(=O)Nc3nccc(C)n3)cc2)c1	.	.	.	.	.	.	/
CCOc1ccc(C(C)C)cc1S(=O)(=O)n1ccnc1C	.	.	41.1	.	.	.	.
COC(=O)C1=C(C)NC(=O)/C1=C\c1ccc2c(c1)OCO2	.	.	42	.	.	.	.
CCc1ccccc1NC1=NCC(=O)N1Cc1ccc(OC)cc1	.	.	.	.	.	.	/
O=S(=O)(c1ccc(F)c(F)c1)N1CCCc2ccccc21	.	.	.	.	.	.	/
COc1cccc(NC(=O)Cc2csc(NC(=O)Nc3ccccc3OC)n2)c1	.	.	.	.	.	.	/
O=C(Cc1ccc(Cl)cc1)Nc1ccc(Br)cn1	.	.	40.8	.	.	.	.
O=S(=O)(Cc1ncc(C(F)(F)F)cc1Cl)c1ccccc1	.	.	.	.	.	.	/
SMILES	SKKanGAS inh	tim23-1 inh	tim10-1 inh	PfHsp90 set2	TIM10 inh	ATG4B inh	tim10-1 confirm
COc1ccc(CCC(=O)Nc2ccc(C(=O)c3ccncc3)cc2)cc1	.	.	.	.	.	.	/
CCOC(=O)CCNC(=O)Nc1cc2nc(C)n(Cc3cccc(Cl)c3)c2nc1C	.	.	.	.	.	.	/
O=C(O)c1ccc(N/N=C/c2cccc3cccnc23)cc1	.	.	.	.	.	.	/
CC1CCCN(S(=O)(=O)c2ccc(C(=O)Nc3nnc(-c4ccccn4)o3)cc2)C1 (stereo not given)	.	.	.	.	.	.	/
Cc1csc(NC(=O)CCn2c(=O)oc3ccc(Cl)cc32)n1	.	.	43.4	.	.	.	.
O=C1C2C3C=CC(CO)(O3)C2C(=O)N1c1ccc(-c2ccccc2)cc1 (stereo not given)	.	.	95	/	.	/	97
Cc1cc(C)cc(NC2=NC3(CCCCC3)N=C(N)N2)c1	.	.	.	.	.	.	/
CC(C)c1ccc(NC(=O)N2CCN(S(=O)(=O)c3ccccc3)CC2)cc1	.	.	41.3	.	.	.	.
CC(C)C[C@@H](CSc1ccc(Br)cc1)N1CCN(CC(C)C)CCC1=O	.	.	40.2	/	.	.	32.2
CN=C1S/C(=C\c2ccc(Cl)cc2)C(=O)N1C	.	.	.	.	.	.	/
O=C(Oc1ccccc1O)c1cccc2ccccc12	.	.	47.4	/	.	/	33.7
COC1=C(Nc2ccc(O)cc2)C(=O)c2ccccc2C1=O	.	.	.	.	.	.	/
COc1cc(Cl)c(C)cc1NC(=O)c1cccc(OC)c1OC	.	.	41	.	.	.	.
O=C(C1CCCN(S(=O)(=O)c2cccc3nsnc23)C1)N1CCc2ccccc21 (stereo not given)	.	.	40.5	.	.	.	36.6
Cc1cccc2c1nc(-c1ccccc1)n1cnnc21	.	.	40.3	/	.	.	.
COc1ccc(/C=N/Nc2nc(N3CCCCC3)nc(N3CCCCC3)n2)cc1[N+](=O)[O-]	.	.	.	.	.	.	/
CC(C(=O)Nc1ccccc1C(=O)N1CCOCC1)N(c1ccc(Cl)cc1)S(C)(=O)=O (stereo not given)	.	.	.	.	.	.	/
CCc1nonc1NC(=O)c1oc2ccc(F)cc2c1C	.	.	.	.	.	.	/
O=C(N/N=C/c1c[nH]c2ccccc12)C1CC1c1ccccc1 (stereo not given)	.	.	.	.	.	.	/
COc1cccc(-c2nn(-c3ccccc3)cc2CN(C)C(C)c2ccncn2)c1 (stereo not given)	.	.	44	.	.	.	.
O=S(=O)(CCN1CCN(C(c2ccccc2)c2ccccc2)CC1)C(F)(F)F	.	.	41	.	.	.	33
CCC(c1nnc(SCC(=O)Nc2nnc(-c3ccccc3)o2)o1)N(C)C (stereo not given)	.	.	.	.	.	.	/
Cc1ccnc(NC(=O)c2ccccc2NC(=O)c2ccccc2)c1	.	.	50	.	.	.	33
COc1ccc(-c2csc(N3CCN(C(=O)c4ccccc4)CC3)n2)cc1	.	.	42.3	/	.	.	33.4

High-throughput results: PubChem, several laboratories
